Data published in PubChem BioAssay AID596 (National Center for Advancing Translational Sciences (NCATS), 2007).
The campaign covered roughly 71,000 compounds. About 1,400 (2%) were called active. About 3% were inconclusive and are not listed. The call rests on the fitted dose curve; in most records, active means well fitted curve in the direction sought with a large enough effect; inconclusive means small, poorly fitted or top-dose-only effect; inactive means no such curve, though single readings can be large or run the other way. Shown is part of a subset that was picked to be rich in actives.

The compounds below were run against Microtubule-associated protein tau (Homo sapiens) (UniProt P10636) (assay: qHTS Assay for Tau Filament Binding). Details: recombinant tau filaments, thioflavin S fluorescence, 15 h, filaments grown with octadecylsulfate alongside compound; series mostly up to 57.1 µM; activity change, negative = inhibition: at the top concentration.
Microtubule-associated protein tau (Homo sapiens), sequence (P10636 whole entry, looked up): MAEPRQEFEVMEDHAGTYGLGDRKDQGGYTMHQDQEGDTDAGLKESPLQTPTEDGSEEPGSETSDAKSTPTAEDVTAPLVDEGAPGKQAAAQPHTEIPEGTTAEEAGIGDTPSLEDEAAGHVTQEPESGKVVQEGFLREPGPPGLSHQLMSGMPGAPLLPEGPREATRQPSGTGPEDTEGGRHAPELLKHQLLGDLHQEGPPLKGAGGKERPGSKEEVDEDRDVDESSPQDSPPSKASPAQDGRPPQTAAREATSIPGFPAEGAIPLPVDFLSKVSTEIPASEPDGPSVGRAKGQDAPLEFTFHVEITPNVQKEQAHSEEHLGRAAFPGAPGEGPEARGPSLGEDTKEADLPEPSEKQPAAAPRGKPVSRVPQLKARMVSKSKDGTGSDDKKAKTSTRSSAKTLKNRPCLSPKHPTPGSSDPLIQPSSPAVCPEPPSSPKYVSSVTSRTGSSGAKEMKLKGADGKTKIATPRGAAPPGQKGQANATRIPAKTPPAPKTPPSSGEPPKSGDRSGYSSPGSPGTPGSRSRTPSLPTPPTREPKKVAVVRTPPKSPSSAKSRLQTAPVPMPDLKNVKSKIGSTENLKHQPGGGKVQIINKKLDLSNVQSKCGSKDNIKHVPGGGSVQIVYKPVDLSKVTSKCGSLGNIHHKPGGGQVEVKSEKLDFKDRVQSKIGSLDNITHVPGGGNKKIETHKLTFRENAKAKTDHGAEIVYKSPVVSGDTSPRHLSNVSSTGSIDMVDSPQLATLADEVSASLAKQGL
In short: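 ThS-based fibril read: tau 1 uM final, inducer ODS 30 uM final, 37 C for 15 h, ex 450/em 510 nm.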
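Further: actives lower thioflavin S fluorescence by blocking filaments or displacing dye.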
On the % scale 0 is the no-effect control and ±100 the full control effect; potency means the concentration at half of the fitted maximal effect.

| SMILES | activity change, negative = inhibition | Potency |
| --- | --- | --- |
| C[C@]1(C(=O)NCCc2c[nH]c3ccccc23)C=C[C@@H](Cc2ccccc2)N1C(=O)c1ccccc1 | 78.2% (inactive) |  |
| c1ccc(CSc2nnc(-c3ccco3)n2Cc2ccccc2)cc1 | 6.8% (inactive) |  |
| CCOc1ccccc1C(=O)NCc1ccco1 | 20.9% (inactive) |  |
| COC(=O)c1[nH]c2ccccc2c1NS(=O)(=O)c1ccc(OC)cc1OC | 0.1% (inactive) |  |
| CNc1ncnc2ccc(-c3cccc(NS(C)(=O)=O)c3)cc12 | -8.5% (inactive) |  |
| Cc1cc(C)cc(N)c1 | 11.7% (inactive) |  |
| CC/C=C/C/C=C/C/C=C/CCCCCCCC(=O)OCC | -12.2% (inactive) |  |
| CN(C)C(=O)/N=N\C(=O)N(C)C | -7.5% (inactive) |  |
| O=C(Cn1cnc2c(nnn2Cc2ccc(F)cc2)c1=O)NCc1ccc2c(c1)OCO2 | 7.3% (inactive) |  |
| Cc1ccc(NC(=O)c2cc(-c3ccc(C)o3)nc3ccccc23)nc1 |  | 10 µM (active) |
| CCOC(=O)C(C)Oc1cccc2c(=O)n(CC(=O)N3CCc4ccccc43)ccc12 (stereo not drawn) | 40.3% (inactive) |  |
| C=CC(=O)OCCOCCOCCOCCOC(=O)C=C |  | inactive |
| COc1cccc(Cn2c(=O)cnc3cncnc32)c1 | -17.1% (inactive) |  |
| CCOC(=O)CSc1nc2c(sc(=S)n2CCc2ccccc2)c(=O)n1Cc1ccco1 | 98.7% (inactive) |  |
| COc1ccc(-n2c(=O)c(C)nc3cnc(N4CCOCC4)nc32)cc1 | -8.4% (inactive) |  |
| C=CCOC(=O)COCCC(C)C | 13.7% (inactive) |  |
| Cc1cccc(NC(=O)CSC(N)=O)c1C | 3.4% (inactive) |  |
| CCOC(=O)c1cn(CC(=O)Nc2ccc(C(C)C)cc2)nn1 | -18% (inactive) |  |
| COCCCn1c2nc3ccccc3nc2c2c(=O)n(Cc3ccc(Cl)cc3)c(C)nc21 | 13.7% (inactive) |  |
| Cc1ccc(Cn2c(NC(=O)c3ccco3)nc3ccccc32)cc1 | 14.6% (inactive) |  |
| CC[N+](C)(CC)CCC[n+]1c(-c2ccccc2)c2cc(N)ccc2c2ccc(N)cc21 |  | 1.58 µM (active) |
| C[C@]12C=CC(=O)C=C1CC[C@@H]1[C@@H]2C(=O)C[C@@]2(C)[C@H]1CC[C@]2(O)C(=O)CO | -6.3% (inactive) |  |

| SMILES | activity change, negative = inhibition | Potency |
| --- | --- | --- |
| c1ccc2sc(SCCSc3nc4ccccc4s3)nc2c1 | -3.1% [at 11.4 µM] (inactive) |  |
| O=C1c2ccccc2-c2ncnc3c(N4CCOCC4)cc(N4CCOCC4)c1c23 |  | 5.01 µM (active) |
| Cc1cccc(Br)c1 | 0.5% (inactive) |  |
| O=C(O)c1nccnc1C(=O)Nc1ccc(Br)cn1 | -1.2% (inactive) |  |
| CCCCN(CC)C(=O)CN(C)S(=O)(=O)c1cccc2nsnc12 | -4.7% (inactive) |  |
| COc1cc(-c2nn3c(-c4cccc(C)c4)nnc3s2)cc(OC)c1OC | 38.8% (inactive) |  |
| CC1CC(c2ccccc2)n2nc(NC(=O)c3cccs3)nc2N1 (stereo not drawn) | 7.4% (inactive) |  |
| CC(=O)Nc1cccc(Oc2cc(C#N)c(C#N)cc2N2CCOCC2)c1 | -24.1% (inactive) |  |
| Cc1nc(C)c(C(=O)Nc2cccc(C)c2C)o1 |  | 15.8 µM (active) |
| Cc1ccc2nc(-c3ccccc3)cc(C(=O)O)c2c1 | 1.3% (inactive) |  |
| COc1ccc(N)c(OC)c1 | -13.8% (inactive) |  |
| CCOc1cc(C(=S)N2CCOCC2)ccc1O | 1% (inactive) |  |
| COC(=O)C1=C(C)NC(=O)NC1/C=C/c1ccccc1 (stereo not drawn) | 11.1% (inactive) |  |
| Cn1c(-c2ccco2)nc2cc3ccccc3cc21 | 97.4% (inactive) |  |
| Cc1ccnc(SCCn2c(N(C)Cc3ccccc3)nc3c2c(=O)n(C)c(=O)n3C)n1 | 0.1% (inactive) |  |
| c1ccc(-c2cc(-c3nnc4sc(-c5ccccn5)nn34)[nH]n2)cc1 |  | 1 µM (active) |
| O=C(O)CCCCC(=O)O | 0% (inactive) |  |
| CC(c1ccccc1)n1c(NCCCn2ccnc2)nc2c1c(=O)[nH]c(=O)n2C (stereo not drawn) | -3.1% (inactive) |  |
| CCCC[C@@H]1C[C@H]1C(NC(=O)c1ccco1)c1ccc(C(=O)OC)cc1 (stereo partly drawn) | 8.7% (inactive) |  |
| O=C(NCc1ccco1)c1cccn2c(=O)c3cc(Br)ccc3nc12 |  | 25.1 µM (active) |
| Cc1cccc(C(=O)O)c1[N+](=O)[O-] | 11.9% (inactive) |  |
| Cc1nn2c3ccccc3nc2n(C)c1=O | -16.6% (inactive) |  |

| SMILES | activity change, negative = inhibition | Potency |
| --- | --- | --- |
| COc1ccccc1CNc1ncncc1-c1cccc(NS(C)(=O)=O)c1 | -1.8% (inactive) |  |
| O=C(OC1CCOC1=O)c1ccc(-c2nc3ccccc3s2)s1 (stereo not drawn) | -28.6% (inactive) |  |
| O=C(O)[C@H](CCc1ccccn1)c1ccccc1 | -5.3% [at 11.4 µM] (inactive) |  |
| COCCn1c(=O)[nH]c2cc(C(=O)NCc3cccnc3)ccc2c1=O | 6.2% (inactive) |  |
| CCN(CC)C(=O)c1sc(NC(=O)c2ccco2)c(C#N)c1C | 5.3% (inactive) |  |
| O=C(c1csnn1)N1CCC2(CC1)CN(c1ncccn1)C2 | -5.6% (inactive) |  |
| COC(=O)c1ccc(CN(c2ccccc2OC)S(=O)(=O)c2cccs2)o1 | 5.3% (inactive) |  |
| Cc1nn2c3cc(N4CCOCC4)ccc3nc2c2ccccc12 |  | 12.6 µM (active) |
| CCc1c(C)n([O-])c2c([n+]1=O)CCCCC2 | -6.7% (inactive) |  |
| CCN(CC)S(=O)(=O)N1CCC(C(=O)NC(C)CCc2ccccc2)CC1 (stereo not drawn) | 6% (inactive) |  |
| COC(=O)N1CCC2(CCCN(c3ccncc3)C2)CC1 | 19.9% (inactive) |  |
| O=c1c(CCc2ccccc2)nc2cncnc2n1C1CC1 | -4.1% (inactive) |  |
| Cc1cccc(OCC(O)Cn2c(=N)n(CCN3CCOCC3)c3ccccc32)c1 (stereo not drawn) | 16% (inactive) |  |
| CCOc1ccc(-c2cn(S(=O)(=O)c3cccc4nsnc34)nc2N)cc1 |  | 25.1 µM (active) |
| CC(Sc1nc2ccccc2c(=O)n1Cc1ccco1)C(=O)c1ccccc1 (stereo not drawn) | 14.2% (inactive) |  |
| O=c1cc(-c2ccc(O)c(O)c2)oc2cccc(O)c12 |  | 39.8 µM (active) |
| COC(=O)[C@@]1(Cc2ccc(OC)cc2)[C@H]2c3cc(C(=O)N4CCCC4)n(Cc4ccc(C(F)(F)F)nc4)c3C[C@H]2CN1C(=O)c1ccccc1 | 4.2% (inactive) |  |
| CN1CCN(c2ccc(NC(=O)COc3ccc(Cl)cc3Cl)cc2)CC1 | 3.5% (inactive) |  |
| O=C(Cl)c1ccccc1[N+](=O)[O-] | 8% (inactive) |  |
| CN(C(=O)COc1ccccc1)c1nnc(-c2ccncc2)s1 | -17.9% (inactive) |  |
| COc1ccccc1-c1nc(NCCNC(C)=O)c2ccccc2n1 | -3.8% (inactive) |  |
| CCSC1=C(C#N)C(=O)n2c1cc1c2CCCC1 |  | 25.1 µM (active) |

| SMILES | activity change, negative = inhibition | Potency |
| --- | --- | --- |
| C#CCCCCCCCCCCCCCCCC(=O)O |  | 31.6 µM (active) |
| COc1ccccc1CNc1nc(-c2c(C)noc2C)nc2ccccc12 | 91.2% (inactive) |  |
| COc1ccc(Cc2nnc(NC(=O)Cc3cccs3)s2)cc1 |  | 25.1 µM (active) |
| O=c1c(CCc2ccccc2)nc2cnc(N3CCNCC3)nc2n1Cc1cccs1 | 19.3% (inactive) |  |
| CCC(C)(C(=O)NC1CCCC1)N(C(=O)CNC(C)=O)c1ccc(C)cc1 (stereo not drawn) | -10.2% (inactive) |  |
| CCc1c(C)nc(N)n2c(SCC(=O)N3CCN(c4ccccc4)CC3)nnc12 | 1.5% (inactive) |  |
| NC[C@@H]1O[C@H](O[C@@H]2[C@H](O[C@@H]3O[C@H](CO)[C@@H](COC[C@H]4O[C@@H](CN)[C@@H](O)[C@@H](O)[C@@H]4N)[C@@H]3O)[C@@H](O)[C@@H](N)C[C@H]2N)[C@@H](N)[C@H](O)[C@@H]1O | -1.7% [at 25.6 µM] (inactive) |  |
| CCCCCCc1ccc(O)cc1O | -23.7% (inactive) |  |
| CCNc1ncc2ncc(=O)n(Cc3cccc(OC)c3)c2n1 | 2% (inactive) |  |
| Cn1c(=O)c(CCc2ccccc2)nc2cnc(Nc3ccccc3)nc21 | 102% (inactive) |  |
| Cc1noc(C)c1-c1cc(NCc2cccnc2)ncn1 | 5.5% (inactive) |  |
| COc1ccc(N)c(C)c1 | -6.8% (inactive) |  |
| Cc1cc(C)c2c(n1)nn1c(N3CCOCC3)cc(C)nc21 | 18.9% (inactive) |  |
| Cc1cccc(NC(=O)C2CCN(S(=O)(=O)c3cccc4cccnc34)CC2)c1 | 1.5% (inactive) |  |
| Cc1cc(=O)oc(C)c1C(=O)Nc1cnc2ccccc2c1 | 288% (inactive) |  |
| CCS(=O)(=O)N(C)[C@@H]1c2cc(C#N)ccc2OC(C)(C)[C@H]1O |  | 39.8 µM (active) |
| O=c1c2ccccc2oc2nc(C3CCCCC3)n(Cc3ccco3)c(=O)c12 | -13.1% (inactive) |  |
| O=S(=O)(NCc1cccnc1)c1ccc(Br)s1 | -1.9% (inactive) |  |
| Cc1c(C)c2c(c(C)c1O)CC[C@@](C)(CN1CCN(c3cc(N4CCCC4)nc(N4CCCC4)n3)CC1)O2 |  | 12.6 µM (active) |
| COc1ccc(Cl)cc1S(=O)(=O)Nc1cccc(C(=O)O)c1 | 11.9% (inactive) |  |
| COc1ccc(COC(=O)c2n[nH]c3ccccc23)cc1F | 18.2% (inactive) |  |
| CCCC(Cl)CCCC(Cl)CCC(Cl)CCC(Cl)CCC(Cl)CCCC(Cl)CCC (stereo not drawn) | -0.1% (inactive) |  |

| SMILES | activity change, negative = inhibition | Potency |
| --- | --- | --- |
| COc1ccccc1-c1nc(NCc2cccs2)c2ccccc2n1 |  | 2.51 µM (active) |
| O=C(c1ccc2c(c1)N(Cc1ccc(F)cc1)C(=O)CS2)N1CCOCC1 | -5.7% (inactive) |  |
| CC1=Nn2c(nnc2-c2ccccc2)SC1 | 1.3% (inactive) |  |
| Cc1cc2ccccc2n2c(SCC(=O)N3CCN(C(=O)c4ccco4)CC3)nnc12 | 6% (inactive) |  |
| CCc1nnc(NC(=O)CSc2nnc(Cc3ccccc3)n2-c2ccc(OC)cc2)s1 | -7.8% (inactive) |  |
| O=C(CSc1nnc(-c2cccnc2)n1Cc1ccco1)c1ccc(Cl)cc1 | 1.3% (inactive) |  |
| CCCS(=O)(=O)Nc1c(C(=O)O)[nH]c2ccccc12 |  | 25.1 µM (active) |
| COC(=O)C1(Cc2ccccc2)C=C2C(=C(C)C(=O)C2C)CN1 (stereo not drawn) | 21.1% (inactive) |  |
| Cc1nc2c(c(=O)n1Cc1ccco1)c1nc3ccccc3nc1n2Cc1ccccc1 |  | 15.8 µM (active) |
| O=C1c2ccccc2C(=O)N1CCCSc1ccccc1 | -2.3% [at 11.4 µM] (inactive) |  |
| CCn1c(SCC(=O)NCC2CCCO2)nc2cc(S(=O)(=O)N3CCCCC3)ccc21 (stereo not drawn) | 0.9% (inactive) |  |
| COCCNc1cc(-c2c(C)noc2C)ncn1 | -2.4% (inactive) |  |
| CCCC(=O)Nc1cc(OCC)c(NC(=O)NC2CCCCC2)cc1OCC | 0.7% (inactive) |  |
| CN(C)CCSc1nc(N)c2c3c(sc2n1)COC(C)(C)C3 |  | 12.6 µM (active) |
| CC(=O)N1CCC2(CC1)CCN(c1ccncc1)CC2 | 5.9% (inactive) |  |
| CCC[C@@H]1C[C@@]1(CCC)C(NS(=O)(=O)c1cccc2cccnc12)c1ccc(Cl)cc1 (stereo partly drawn) | -15.3% (inactive) |  |
| O=[n+]1c2c(n([O-])c3cc(Br)ccc31)CCC2 |  | 25.1 µM (active) |
| COCCn1c(=O)c(CCc2ccccc2)nc2cnc(N3CCNCC3)nc21 | 10.5% (inactive) |  |
| COC(=O)c1ccc2c(=O)n(CC3CCCO3)c(=S)[nH]c2c1 (stereo not drawn) | 6.1% (inactive) |  |
| C/C=C/C=C/C(=O)O | -9.3% (inactive) |  |
